# According to the supplement of paper PMC11624193, “Coupling cellular drug-target engagement to downstream pharmacology with CeTEAM” (Nature Communications, 2024):
# Several values for one entry are separate records, joined by “and”; a condition that tells them apart may be missing. Equal values may be shown once. Where a name gives a salt, the structure may show the parent alone. A number with no mark means an inactive call.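 The calls were made as follows: active = log2 fold change beyond 2 SD from the library mean after excluding viability outliers; inactive = within 2 SD.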
# Target: PARP1 L713F-nLuc biosensor (HCT116) (UniProt P09874)
# Assay: PARP1 L713F-nLuc/akaLuc ratio relative to DMSO control (biosensor stabilization) (fold change); higher = more PARP1 biosensor stabilization (target engagement / stabilizer), active = hit call of the paper
# Conditions: stock concentration (mM; final µM = stock mM x 1): 10; 24 h
# Chain of PARP1 L713F-nLuc biosensor (HCT116) (P09874 whole entry L713F, looked up): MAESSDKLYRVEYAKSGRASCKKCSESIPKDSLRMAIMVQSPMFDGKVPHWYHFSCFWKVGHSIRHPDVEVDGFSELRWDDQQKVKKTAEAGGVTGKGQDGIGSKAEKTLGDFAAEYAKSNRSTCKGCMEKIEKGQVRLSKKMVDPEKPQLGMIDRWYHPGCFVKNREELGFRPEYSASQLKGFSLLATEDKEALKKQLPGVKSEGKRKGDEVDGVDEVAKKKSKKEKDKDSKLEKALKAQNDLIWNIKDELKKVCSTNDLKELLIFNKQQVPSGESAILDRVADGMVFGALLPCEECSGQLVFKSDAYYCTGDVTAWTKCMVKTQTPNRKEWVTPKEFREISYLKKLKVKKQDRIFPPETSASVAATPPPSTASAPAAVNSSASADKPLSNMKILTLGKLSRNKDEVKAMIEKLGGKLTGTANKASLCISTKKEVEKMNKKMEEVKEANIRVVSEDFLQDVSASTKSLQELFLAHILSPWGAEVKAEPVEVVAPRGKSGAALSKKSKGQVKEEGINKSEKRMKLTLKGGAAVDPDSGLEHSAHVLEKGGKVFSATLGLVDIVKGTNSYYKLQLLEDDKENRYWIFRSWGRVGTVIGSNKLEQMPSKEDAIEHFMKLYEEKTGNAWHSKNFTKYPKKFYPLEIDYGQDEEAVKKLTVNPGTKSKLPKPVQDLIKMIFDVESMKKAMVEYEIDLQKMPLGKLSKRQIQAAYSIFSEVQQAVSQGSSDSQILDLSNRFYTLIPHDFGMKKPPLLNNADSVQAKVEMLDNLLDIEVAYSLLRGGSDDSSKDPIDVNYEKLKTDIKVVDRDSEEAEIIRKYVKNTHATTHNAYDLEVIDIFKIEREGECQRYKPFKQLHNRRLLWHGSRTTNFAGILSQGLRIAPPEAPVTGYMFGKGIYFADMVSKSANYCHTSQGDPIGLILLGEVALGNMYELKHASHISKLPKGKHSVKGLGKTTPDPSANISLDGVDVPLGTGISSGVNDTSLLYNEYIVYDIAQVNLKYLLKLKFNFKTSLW
row,Structure (SMILES),PARP1 L713F-nLuc/akaLuc ratio
1,CCCCCC1CC1CC1CC1CCCCCCCC(=O)O (centres undefined),1.14
2,O=C(/C=C/c1ccc(O)c(O)c1)O[C@@H]1C[C@](O)(C(=O)O)C[C@@H](O)[C@H]1O [Chlorogenic acid],1.16
3,N#Cc1c(-c2ccccc2)cc(-c2cc(Br)ccc2O)[nH]c1=O,0.708
4,O=c1[nH]c(=S)[nH]c(-c2ccccc2)c1Cc1c(O)ccc2ccccc12 [Cambinol],0.684
5,CC/C(=C(\c1ccc(O)cc1)c1ccc(OCCN(C)C)cc1)c1ccccc1 [4-Hydroxytamoxifen],0.97
6,N#Cc1c(O)c2c(-c3ccc(-c4ccccc4O)cc3)csc2[nH]c1=O,0.692
7,O=C1COc2c(CCNCCN(C(=O)CCNCCc3ccc(Cl)c(Cl)c3)C3CCCCC3)ccc(O)c2N1,1.16
8,COc1cc2ncnc(Nc3ccc(O)cc3)c2cc1OC,0.842
9,Nc1nc(OCc2cc(Br)cs2)c2[nH]cnc2n1 [Lomeguatrib],1.01
10,CCNc1nc(Nc2cc(F)c(C(=O)N3CCOCC3)cc2OC)ncc1C(F)(F)F,0.683
11,NC(=O)c1cccc2cn(-c3ccc([C@@H]4CCCNC4)cc3)nc12 [Niraparib (hydrochloride)],4.39 (active)
12,CN(Cc1cnc2nc(N)nc(N)c2n1)c1ccc(C(=O)N[C@@H](CCC(=O)O)C(=O)O)cc1 [Methotrexate],0.755
13,C[C@@H]1C[C@H]2[C@@H]3CCC4=CC(=O)C=C[C@]4(C)[C@@]3(F)[C@@H](O)C[C@]2(C)[C@@]1(O)C(=O)CO [Dexamethasone (DHAP)],1.03
14,CS(=O)(=O)N1CCN(Cc2cc3nc(-c4cccc5[nH]ncc45)nc(N4CCOCC4)c3s2)CC1 [Pictilisib (GDC-0941)],0.659
15,COc1cc2c(Nc3ccc(NC(=O)c4ccccc4)cc3)ncnc2cc1OCCCN1CCOCC1,0.809
16,O=C(Nc1cc(Cl)cc(Cl)c1)Nc1cc(Cl)cc(Cl)c1,1.29
17,Cc1cc(C)cc(Oc2ccc(CNC(=O)[C@H](C)N)cc2C)c1,1.24
18,C[C@@H]1CCN(C(=O)CC#N)C[C@@H]1N(C)c1ncnc2[nH]ccc12,0.783
19,Cc1cc(Nc2cc(N3CCN(C)CC3)nc(Nc3ccc([N+](=O)[O-])cc3)n2)n[nH]1,1.52
20,NCCNc1ccc(NCCN)c2c1C(=O)c1ccncc1C2=O [Pixantrone Maleate],1.15

row,Structure (SMILES),PARP1 L713F-nLuc/akaLuc ratio
1,Cc1ccc(-c2cc(C(F)(F)F)nn2-c2ccc(S(N)(=O)=O)cc2)cc1 [Celecoxib],1.02
2,C=CC(=O)Nc1cccc(CNc2nc(Nc3ccc(N4CCN(C)CC4)cc3OC)ncc2Cl)c1,1.54
3,Cn1cc(C(=O)Nc2ccc([C@@H]3C[C@H]3NCC3CC3)cc2)cn1,0.949
4,CC1(C)NC(=O)N(c2ccc([N+](=O)[O-])c(C(F)(F)F)c2)C1=O [Nilutamide],0.772
5,O=C(Nc1ccc(C(F)(F)F)cc1)Nc1ccc(S(=O)(=O)N2CCC[C@H]2C(=O)Nc2ccccc2)cc1,0.728
6,CC(C)(C)c1nc(-c2cccc(NS(=O)(=O)c3c(F)cccc3F)c2F)c(-c2ccnc(N)n2)s1,0.885
7,COc1ccc(C(=C2C(=O)Nc3ccccc32)c2ccc(OC)cc2)cc1,0.833
8,CC1(C)CN(C(=O)c2ccc(-c3cccc4nc(NC(=O)C5CC5)nn34)cc2)C1 [Solcitinib],0.98
9,O=C(NCCCN1CCCC1)c1cncc(-c2ccccc2N2CCN(CCc3c[nH]c4ccccc34)CC2)c1,0.537
10,O=C(Nc1cccc(Cl)c1)Nc1ncc(CCNc2ncnc3ccsc23)s1 [SNS-314 (mesylate)],1.11
11,Cc1cc(CN)cc(C)c1-c1ncn(C)c1-c1ccnc2cc(F)ccc12 [BI-9321 (trihydrochloride)],0.66
12,CC[C@H](C)C(=O)O[C@H]1C[C@@H](C)C=C2C=C[C@H](C)[C@H](CC[C@@H]3C[C@@H](O)CC(=O)O3)[C@H]21 [Lovastatin],0.643
13,Cc1cn(CCN2CCN(c3ccccc3-c3cc(C#N)cc(C(=O)NCCCN4CCCC4)c3)CC2)c2ccccc12,0.612
14,S=c1[nH]cnc2nc[nH]c12 [Mercaptopurine (6-MP)],2.51
15,CC(C)N(CCCNC(=O)Nc1ccc(C(C)(C)C)cc1)C[C@H]1O[C@@H](n2cc(Br)c3c(N)ncnc32)[C@H](O)[C@@H]1O,0.82 and 0.934
16,COCCNCc1ccc(-c2cc3nccc(Oc4ccc(NC(=O)C5(C(=O)Nc6ccc(F)cc6)CC5)cc4F)c3s2)nc1 [Sitravatinib (MGCD516)],1.48
17,Cc1ccc(=O)n(-c2ccccc2)c1 [Pirfenidone],0.824
18,Cn1ncc(Cl)c1-c1cc(C(=O)N[C@H](CN)Cc2ccc(F)c(F)c2)oc1Cl,0.603
19,C[C@H]1CCCN1Cc1nc2cc(NC(=O)c3ccc4c(cnn4C)c3)ccc2[nH]1,0.788
